For some assays here: Entries with a potency or affinity are not part of this list. Activity calls are given as the source filed them.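 Rule for the calls, unless noted: active = hit in primary screen, with calcium signal over 5 SD above buffer well mean in both duplicates; inactive = the rest.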
Legend:
[1] = test system: TRPC4 beta (transient receptor potential cation channel C4), mouse; experiment: activators of mouse TRPC4 channel, confirmation, cell-based, Fluo4 calcium, HEK293 TRPC4beta/mu-opioid, duplicates, 10 µM (AID 2426;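 active = fluorescence ratio normalized to control raised more than 50% in primary screen plus both repeat runs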;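 note: percent rise of integrated ratio over buffer wells lacking compound which define 0%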); settings: Fluo4 calcium fluorescence, at 10 µM; active compounds read high
[2] = test system: transient receptor potential cation channel C4 beta (TRPC4), mouse; experiment: activators of mouse TRPC4 channel, confirmation, cell-based, second round, Fluo4, HEK293 TRPC4beta/mu-opioid, 1 µM (AID 2461;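 active = primary screen active and over 50% activation in each of two duplicate runs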;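 for activation: 0% = wells without test compound as baseline of integrated fluorescence ratio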); settings: Fluo4 calcium fluorescence, at 1 µM; active compounds read high
[3] = test system: TRPC4 (transient receptor potential cation channel C4 beta), mouse; experiment: positive allosteric modulators of mouse TRPC4, confirmation, cell-based, second round, Fluo-4, HEK293 TRPC4beta/mu-opioid, 1 µM (AID 2554;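 active = primary screen hit whose fluorescence ratio, in both repeats, exceeds the weak agonist control mean by 3 SD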); settings: DAMGO EC20, Fluo-4 calcium flux, at 1 µM; active compounds read high
[4] = test system: TRPC4 beta (transient receptor potential cation channel C4), mouse; experiment: positive allosteric modulators of mouse TRPC4, confirmation, cell-based, Fluo-4, HEK293 TRPC4beta/mu-opioid (AID 2555;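 active = primary screen hit whose calcium fluorescence ratio, in both repeats, exceeds the weak agonist control mean by 3 SD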); settings: DAMGO EC20, Fluo-4 calcium flux, at 10 µM; active compounds read high
[5] = target: Short transient receptor potential channel 4 (Mus musculus) (UniProt Q9QUQ5); experiment: inhibitors of mouse TRPC4 channel, confirmation, cell-based, Fluo4, HEK293 TRPC4beta/mu-opioid (AID 2636;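 active = calcium signal cut by more than 3 SD below the full-agonist control yet still positive, in both repeats and the earlier primary screen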); settings: DAMGO, Fluo4 calcium flux, at 10 µM; active compounds read high
[6] = target: Short transient receptor potential channel 4 (Mus musculus) (UniProt Q9QUQ5); experiment: inhibitors of mouse TRPC4 channel, confirmation, cell-based, second round, Fluo4, HEK293 TRPC4beta/mu-opioid, 1 µM (AID 2637;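 active = calcium signal ratio cut to more than 3 SD under the fully stimulated control mean yet still positive, in both repeats and the primary screen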;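 for inhibition: percent of integrated ratio relative to wells lacking test compound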); settings: Fluo4 calcium flux, DAMGO, at 1 µM; active compounds read high
[7] = target: Short transient receptor potential channel 4 (Mus musculus) (UniProt Q9QUQ5); experiment: TRPC4 positive allosteric modulators, dose response, cell-based, HEK293 TRPC4/mu-opioid, Fluo-4 calcium, EC20 DAMGO (AID 434941;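 active = earlier screen potentiator hit that boosts the TRPC4 ion channel at some dose, with a dose response; inactive = no potentiation, no dose response, or not a prior hit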;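 note: calcium entry triggered by an EC20 dose of DAMGO at the co-expressed mu-opioid receptor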); settings: HEK293 TRPC4/mu-opioid cells, Fluo-4 calcium fluorescence; series mostly up to 20 µM
[8] = target: Short transient receptor potential channel 4 (Mus musculus) (UniProt Q9QUQ5); experiment: mouse TRPC4 channel inhibitors, dose response, cell-based, HEK293 TRPC4/mu-opioid, Fluo-4 calcium (AID 434942;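 active = primary screen inhibitor hit that blocks the TRPC4 channel at some tested dose, yielding a dose curve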); settings: HEK293 TRPC4/mu-opioid cells, DAMGO-evoked Fluo-4 calcium ratio; series mostly up to 20 µM
[9] = target: Short transient receptor potential channel 6 (Mus musculus) (UniProt Q61143); experiment: inhibition of mouse TRPC6 channel, confirmation, selectivity assay for TRPC4 inhibitor project, cell-based, HEK293, membrane potential dye, duplicate (AID 434948;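 active = active in primary screen and both duplicates, each dropping signal beyond three positive-control SD with fluorescence still positive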); settings: HEK293 TRPC6, membrane potential dye fluorescence, at 10 µM; inhibition: active compounds read high, stimulated with maximal-effect acetylcholine unless noted; outcome: stimulated with maximal-effect acetylcholine unless noted
[10] = target: Short transient receptor potential channel 6 (Mus musculus) (UniProt Q61143); experiment: activation of mouse TRPC6 channel, confirmation, selectivity assay for TRPC4 activator project, cell-based, HEK293, membrane potential dye, duplicate (AID 434950;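 active = membrane potential signal rise above negative control mean plus 3 SD in both duplicates, also active in the earlier TRPC4 screen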;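 for activation: 0% = buffer only wells and 100% = acetylcholine maximal-effect wells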); settings: HEK293 TRPC6, membrane potential fluorescence, at 10 µM; active compounds read high
[11] = target: Short transient receptor potential channel 6 (Mus musculus) (UniProt Q61143); experiment: TRPC6 potentiation by TRPC4 potentiator hits, confirmation, selectivity assay for TRPC4 potentiator project, HEK293 cells, membrane potential dye, duplicate (AID 434952;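 active = compound raising the membrane signal above positive-control mean plus 3 SD in both repeats, and a primary screen hit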); settings: HEK293 TRPC6, membrane potential dye fluorescence, at 10 µM; maximal acetylcholine added after compound unless noted
[12] = target: Short transient receptor potential channel 4 (Mus musculus) (UniProt Q9QUQ5); experiment: calcium flux activators in TRPC4/5HT1a cells, counter-screen for TRPC4 activator project, cell-based, second counter screen, HEK293 TRPC4/5HT1a, Fluo-4 (AID 434977;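 active = calcium signal rise above buffer-control mean plus 5 SD in both duplicates, and also a hit in the primary screen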;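 for activation: plate controls were assay buffer for no effect and maximal serotonin response for full effect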); settings: Fluo-4 calcium flux, at 10 µM; active compounds read high
[13] = calcium flux inhibitors in TRPC4/5HT1a cells, confirmation, counter-screen for TRPC4 inhibitor project, cell-based, second counter screen, HEK293 TRPC4/5HT1a, Fluo-4 (AID 434978;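 active = primary screen active whose calcium signal fell more than 3 SD beyond the full-serotonin control mean in both duplicate plates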;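 note: serotonin given first at submaximal then at maximal dose after compound preincubation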); settings: Fluo-4 calcium flux, at 10 µM; inhibition: active compounds read high, serotonin added to trigger calcium flux unless noted; outcome: serotonin added to trigger calcium flux unless noted
[14] = test system: TRPC4 (mouse), co-expressed with 5HT1a in HEK293; experiment: calcium flux potentiators in TRPC4/5HT1a cells, confirmation, counter-screen for TRPC4 potentiator project, cell-based, second counter screen, HEK293 TRPC4/5HT1a, Fluo-4 (AID 434979;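 active = signal rise over 3 SD above mean of control wells given weak agonist, in both repeats and first screen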); settings: Fluo-4 calcium flux, at 10 µM; outcome: serotonin added at its EC20 dose unless noted; potentiation: active compounds read high, serotonin added at its EC20 dose unless noted
[15] = calcium flux activation in mu-opioid HEK293 cells, confirmation, counter-screen for TRPC4 activator project, cell-based, HEK293 mu-opioid receptor line (AID 449723); settings: Fluo-4 calcium fluorescence, at 10 µM; active compounds read high;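 note: counter screen cells carry the mu-opioid receptor alone and lack TRPC4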
[16] = calcium flux enhancement in mu-opioid HEK293 cells, confirmation, counter-screen for TRPC4 allosteric potentiator project, cell-based, HEK293 mu-opioid receptor line (AID 449724;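 active = calcium signal rise more than 3 SD above the low-dose agonist control mean, in both duplicate plates and the primary screen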); settings: Fluo-4 calcium flux, at 10 µM; compound added before EC20 DAMGO stimulus unless noted

Short transient receptor potential channel 4 (Mus musculus), sequence (Q9QUQ5 whole entry, looked up): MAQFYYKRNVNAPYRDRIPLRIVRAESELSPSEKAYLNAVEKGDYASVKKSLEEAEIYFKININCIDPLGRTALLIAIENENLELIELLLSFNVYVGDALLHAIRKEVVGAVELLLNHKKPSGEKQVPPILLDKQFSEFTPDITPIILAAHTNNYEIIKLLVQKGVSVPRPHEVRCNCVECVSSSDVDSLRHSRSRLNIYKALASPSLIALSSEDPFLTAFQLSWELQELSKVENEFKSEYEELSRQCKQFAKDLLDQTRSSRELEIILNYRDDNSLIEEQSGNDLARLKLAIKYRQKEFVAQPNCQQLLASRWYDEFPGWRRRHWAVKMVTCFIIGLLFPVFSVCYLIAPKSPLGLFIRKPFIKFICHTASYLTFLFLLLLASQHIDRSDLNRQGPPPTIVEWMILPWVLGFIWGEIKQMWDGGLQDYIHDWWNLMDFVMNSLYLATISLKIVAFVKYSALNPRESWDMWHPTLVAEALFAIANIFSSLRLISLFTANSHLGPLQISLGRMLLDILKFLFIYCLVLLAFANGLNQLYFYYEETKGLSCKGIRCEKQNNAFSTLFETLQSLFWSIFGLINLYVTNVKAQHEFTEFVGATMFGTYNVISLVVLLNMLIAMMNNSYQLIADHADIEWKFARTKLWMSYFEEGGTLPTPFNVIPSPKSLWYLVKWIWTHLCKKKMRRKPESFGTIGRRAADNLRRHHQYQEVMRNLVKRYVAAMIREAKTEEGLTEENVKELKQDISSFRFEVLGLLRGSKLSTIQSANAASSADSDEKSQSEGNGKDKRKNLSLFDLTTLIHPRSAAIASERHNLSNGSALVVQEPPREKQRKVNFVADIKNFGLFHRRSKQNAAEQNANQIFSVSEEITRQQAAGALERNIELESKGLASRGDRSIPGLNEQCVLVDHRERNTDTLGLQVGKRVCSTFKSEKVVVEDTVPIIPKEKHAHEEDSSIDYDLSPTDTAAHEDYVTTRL
Short transient receptor potential channel 6 (Mus musculus), sequence (Q61143 whole entry, looked up): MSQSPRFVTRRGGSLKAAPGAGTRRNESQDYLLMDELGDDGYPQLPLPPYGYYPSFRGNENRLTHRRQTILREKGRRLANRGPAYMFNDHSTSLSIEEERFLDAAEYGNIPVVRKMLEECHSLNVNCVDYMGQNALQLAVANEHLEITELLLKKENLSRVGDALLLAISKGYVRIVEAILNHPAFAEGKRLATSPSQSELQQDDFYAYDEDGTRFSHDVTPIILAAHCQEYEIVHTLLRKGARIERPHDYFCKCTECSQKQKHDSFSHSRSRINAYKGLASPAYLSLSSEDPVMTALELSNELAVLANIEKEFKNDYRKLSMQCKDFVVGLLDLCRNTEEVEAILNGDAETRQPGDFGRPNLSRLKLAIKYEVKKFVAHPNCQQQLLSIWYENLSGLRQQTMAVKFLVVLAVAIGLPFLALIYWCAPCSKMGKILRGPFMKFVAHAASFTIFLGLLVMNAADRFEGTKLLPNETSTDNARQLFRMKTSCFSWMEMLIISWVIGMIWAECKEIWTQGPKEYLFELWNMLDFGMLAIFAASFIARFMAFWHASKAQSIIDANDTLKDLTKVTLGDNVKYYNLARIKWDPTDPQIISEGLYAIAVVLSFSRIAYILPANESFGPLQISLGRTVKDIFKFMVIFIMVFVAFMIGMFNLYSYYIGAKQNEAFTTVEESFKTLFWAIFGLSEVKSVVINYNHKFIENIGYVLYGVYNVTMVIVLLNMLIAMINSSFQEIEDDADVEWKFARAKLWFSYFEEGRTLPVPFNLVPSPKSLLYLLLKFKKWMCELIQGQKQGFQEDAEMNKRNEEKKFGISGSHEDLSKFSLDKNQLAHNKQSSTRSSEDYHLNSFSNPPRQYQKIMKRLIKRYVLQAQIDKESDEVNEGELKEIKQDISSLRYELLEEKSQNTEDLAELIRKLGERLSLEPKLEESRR

N=c1c[n+](CC23CC4CC(CC(C4)C2)C3)[n-]o1
inactive: outcome [3] | outcome [4] | outcome [5] | outcome [6] | outcome [7] | outcome [8] | outcome [9] | outcome [11] | outcome [12] | outcome [13] | outcome [14] | outcome [15] | outcome [16]
active: activation [1] 294% | activation [2] 114% | activation [10] 38%

O=[N+]([O-])c1cc2c(cc1CNCCc1ccc3c(c1)OCO3)OCO2
active: activation [1] 62% | inhibition [5] 91% | inhibition [6] 39%
inactive: outcome [2] | outcome [3] | outcome [4] | outcome [7] | outcome [9] inactive [setting not given] | outcome [10] | outcome [11] inactive [setting not given] | outcome [12] | outcome [13] inactive [setting not given] | outcome [14] inactive [setting not given] | outcome [15] | outcome [16] inactive [setting not given]

Nc1cc(N2CCNCC2)ccc1[N+](=O)[O-]
inactive: outcome [3] | outcome [4] | outcome [5] | outcome [6] | outcome [8] | outcome [9] | outcome [10] | outcome [11] | outcome [13] | outcome [15] | outcome [16]
active: activation [1] 199% | activation [2] 84% | activation [12] 10.7% | potentiation [14] 38.4%

Cc1ccccc1C(O)(Cc1ccccc1)C1CN2CCC1CC2 (configuration not stated)
inactive: outcome [2] | outcome [3] | outcome [4] | outcome [5] | outcome [6] | outcome [7] | outcome [8] | outcome [9] | outcome [11] | outcome [12] | outcome [13] | outcome [14] | outcome [15] | outcome [16]
active: activation [1] 109% | activation [10] 51%

Reference: PubChem BioAssay
